This is a sample that favours compounds with a hit; in the whole collection about 2.6% have one here.
KKLEB cytotox – reduces viability of KKLEB cystic fibrosis airway cells; KKLEB CF airway cells viability, ATPlite luminescence, overnight; hits give low values; cells stimulated with P. aeruginosa culture filtrate; activity change (cytotoxicity), % at 5 µM; 0.36% of 360,000 active;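 active = corrected activity change at or below -50% at 5 µM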
LGR2 antag – inhibitors of bursicon-induced Drosophila LGR2 receptor cAMP signaling. 0.35% of 380,000 active. HEK293 LGR2, CRE-luciferase, bursicon-stimulated, 4 h. AID 720647. inhibition, % at 9.99 µM;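 active = drop in luminescence signal, shown as inhibition above about 50% in the replicate tests, limit read from the data, passing the limit was not always enough; inconclusive = probably only some replicates passing the limit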;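 also: agonist challenge used bursicon conditioned medium at about half maximal strength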
TROY NFkB inh – inhibitors of TROY-dependent NF-kB signaling. Q293 LMP1-TROYcd NF-kB luciferase reporter, 4 h. inhibition, % at 10 µM. 0.98% of 360,000 active. AID 1347056;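 active = compounds whose plate-normalised and pattern-corrected inhibition of the luciferase reporter signal at the single screening dose is 50% or more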
EWS-Fli block – inhibitors of EWS/Fli oncoprotein transcriptional activity; inhibition, % at 12.6 µM; A673 NR0B1-luciferase reporter, viability-normalised; 0.67% of 350,000 active;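 active = mean inhibition of at least 50% after viability correction, with every replicate also passing that limit; inconclusive = mean reaches 50% but only one of two replicates passes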;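 also: firefly luciferase signal divided by Alamar Blue viability fluorescence both relative to DMSO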
CF NFkB inh – blocks PAF-induced NF-kB reporter in cystic fibrosis cells; 0.86% of 360,000 active; inhibition, % at 5 µM; KKLEB NF-kB-GFP reporter, GFP fluorescence overnight;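 active = at least 50% inhibition at 5 µM, scaled per plate between neutral and stimulator controls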;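 also: PAF is a Pseudomonas aeruginosa culture filtrate used as stimulus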
TWEAK-Fn14 inh – blocks TWEAK-Fn14 interaction in a reporter cell assay; inhibition, % at 10 µM; 2% of 360,000 active; TWEAK-stimulated Fn14 reporter cells, luciferase luminescence, 8 h; in the data active = inhibition above about 50%
Hits are given with their value.

How did Fc1ccc(F)c(C2=NNC(=Nc3ccccc3F)SC2)c1 do in these assays?
KKLEB cytotox: inactive; LGR2 antag: inactive; TROY NFkB inh: inactive; EWS-Fli block: inactive; CF NFkB inh: inactive; TWEAK-Fn14 inh: inactive

What do the screens show for `Cc1ccc(C(=O)COC(=O)c2cccs2)cc1`?
KKLEB cytotox: inactive; TROY NFkB inh: 59; CF NFkB inh: inactive; TWEAK-Fn14 inh: inactive

How did Cc1cc(C(=O)COC(=O)c2cc(O)c3ccccc3c2O)c(C)n1CC1CCCO1 (stereo unspecified) do in these assays?
KKLEB cytotox: inactive; TROY NFkB inh: inactive; CF NFkB inh: inactive; TWEAK-Fn14 inh: 79

What do the screens show for `CC(C)c1ccc2c(c1)C(N1CCNCC1)Cc1ccc(F)cc1S2` (stereo unspecified)?
LGR2 antag: 103.6; EWS-Fli block: inactive

What do the screens show for `C[C@H]1CN([C@@H](C)CO)C(=O)c2cc(-c3ccccc3)cnc2O[C@@H]1CN(C)C(=O)C1CCCCC1`?
LGR2 antag: inactive; EWS-Fli block: inactive

What do the screens show for `C[C@@H]1CCCCO[C@@H](CN(C)CC2CC2)[C@H](C)CN([C@H](C)CO)C(=O)c2cc(NC(=O)Cc3ccccc3)ccc2O1`?
LGR2 antag: inactive; EWS-Fli block: inactive

Results for CCNC(=O)[C@@H]1[C@@H](CO)[C@@H]2Cn3c(ccc(-c4ccccc4F)c3=O)[C@H]1N2Cc1cccnc1 ?
LGR2 antag: inactive; EWS-Fli block: inactive

How did CCOC(=O)c1cc([N+](=O)[O-])sc1N do in these assays?
KKLEB cytotox: inactive; LGR2 antag: inactive; TROY NFkB inh: inactive; EWS-Fli block: inactive; CF NFkB inh: inactive; TWEAK-Fn14 inh: inactive

What do the screens show for `CCCCN1C(=O)C2(OCCCO2)c2cccc(C)c21`?
KKLEB cytotox: inactive; LGR2 antag: inactive; TROY NFkB inh: inactive; EWS-Fli block: inactive; CF NFkB inh: inactive; TWEAK-Fn14 inh: 100

Results for CCOc1ccc(Nc2nc(N)nc(CCl)n2)cc1 ?
KKLEB cytotox: -68; TROY NFkB inh: inactive; EWS-Fli block: inactive; CF NFkB inh: 80; TWEAK-Fn14 inh: inactive

Results for C=CCN(CC=C)C(=S)NC(=O)/C=C/c1ccc(C)cc1 ?
KKLEB cytotox: inactive; LGR2 antag: inactive; TROY NFkB inh: inactive; CF NFkB inh: inactive; TWEAK-Fn14 inh: 63

How did CC(=O)C1CCC2C3CC=C4CC(SC(=N)N)CCC4(C)C3CCC12C (stereo unspecified) do in these assays?
KKLEB cytotox: inactive; LGR2 antag: 90; TROY NFkB inh: inactive; EWS-Fli block: inactive; CF NFkB inh: inactive; TWEAK-Fn14 inh: inactive

How did O=C1CC(=O)N(Cc2ccco2)C(=S)N1 do in these assays?
KKLEB cytotox: inactive; TROY NFkB inh: inactive; CF NFkB inh: inactive; TWEAK-Fn14 inh: 51

Results for CCOC(=O)C1CCCN(c2c(N3CCC(N4CCCCC4)CC3)c(=O)c2=O)C1 (stereo unspecified) ?
KKLEB cytotox: inactive; LGR2 antag: inactive; TROY NFkB inh: inactive; EWS-Fli block: inactive; CF NFkB inh: inactive; TWEAK-Fn14 inh: inactive

What do the screens show for `C[C@@H]1CN([C@@H](C)CO)C(=O)c2cc(/C=C/c3ccccc3)cnc2O[C@H]1CN(C)C`?
LGR2 antag: inactive; EWS-Fli block: inactive

How did COc1ccc(CNC(=O)c2ccc3ccccc3n2)cc1OC do in these assays?
KKLEB cytotox: inactive; LGR2 antag: inactive; TROY NFkB inh: inactive; EWS-Fli block: inactive; CF NFkB inh: inactive; TWEAK-Fn14 inh: 54

How did C[C@@H]1CN([C@H](C)CO)C(=O)c2cc(NC(=O)Nc3cccc4ccccc34)ccc2O[C@@H](C)CCCCO[C@@H]1CN(C)CC1CCCCC1 do in these assays?
LGR2 antag: inactive; EWS-Fli block: 76
